# Laboratory results as given in the supplement of paper PMC4188521.
# Compound: CCc1cnn2c(NCc3ccc[n+]([O-])c3)cc(N3CCCC[C@H]3CCO)nc12 [dinaciclib]
# Experiment: cell viability remaining relative to DMSO control; higher = less cytotoxic (more viable cells)
# Conditions: 100 nM; 24 h
# Outline: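 Remaining viability, expressed as a percentage of the DMSO control, compares luminescence in treated wells with that in DMSO-treated control wells. Solid tumour cell lines from commercial banks received 100 nM of the test compound for 24 hr, with final DMSO kept at ≤0.2%. Viability was read as ATP luminescence using CellTiter-Glo, and values are means from 2–6 plates run in triplicate wells.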
row,Target,cell viability remaining [%]
1,SHP77,50.2
2,H1792,60.9
3,OE19,77.7
4,SW1116,86.8
5,COV644,23.3
6,CORL105,49
7,A2058,18.4
8,MDAMB468,29.1
9,H1793,91.3
10,2313287,65.6
11,SKNFI,24.1
12,CORL23,62.8
13,COLO205,22.4
14,HPAFII,58.1
15,ZR751,91.3
16,SKMEL5,76.8
17,DAOY,23.4

row,Target,cell viability remaining [%]
1,SKCO1,89.8
2,KLE,91.8
3,SW1463,87.4
4,CAOV3,42.2
5,HT29,57.8
6,H1568,28.7
7,HS839T,97.6
8,H1975,69.4
9,RPMI7951,45.3
10,T47D,87.6
11,OVMANA,87.9
12,HT1080,88.8
13,SKMEL31,66.9
14,SH4,64.5
15,H2030,91.9
16,H520,30.8
